# About 83,000 compounds went through this panel and 20% of them were active in at least one assay; those are over-represented in the sample as a whole.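 Single-dose data. Exposure time 48 hours. Values below 10 considered active.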 A number with no mark means an inactive call. Activity calls are given as the source filed them.
# Key:
# Experiment in all cases: NCI-60 one-dose screen, 48 h (100 = growth as untreated, 0 = no growth, -100 = all killed)
# Conditions in all cases: 10 µM unless noted
# [1] = test system: DU-145 prostate
# [2] = test system: K-562 leukemia
# [3] = test system: MALME-3M melanoma
# [4] = test system: MDA-MB-231 breast
# [5] = test system: RXF 393 renal
# [6] = test system: SF-268 CNS
# [7] = test system: SF-295 CNS
# [8] = test system: SF-539 CNS
# [9] = test system: UACC-257 melanoma
# [10] = test system: M14 melanoma
SMILES,growth [1],growth [2],growth [3],growth [4],growth [5],growth [6],growth [7],growth [8],growth [9],growth [10]
COc1cccc(CNCCN2C(=O)c3ccc4c5c(ccc(c35)C2=O)C(=O)N(CCNCc2cccc(OC)c2)C4=O)c1,113%,8.7% (active),26.3%,78.1%,87%,74.1%,113%,97.8%,79.1%,71.7%
CC(=O)OC1CCC2(C)C(CCC3C4CC=C(C(C)=O)C4(C)OC(=O)CC32)C1 (stereo not given),38.2%,-12.4% (active),-25.6% (active),35.3%,-60.5% (active),53%,73.1%,61.7%,-74.9% (active),-31.6% (active)
Nc1nnc(C(=O)c2cnc3n(c2=O)CCCCC3)s1,103%,92.3%,101%,90.4%,104%,96.6%,101%,94.3%,101%,96.7%
CCCCOc1ccc(/C=N/Nc2cc(C)nc3ccc(Cl)cc23)cc1,3.96% (active),-21.7% (active),-77% (active),-49.5% (active),-84.2% (active),64.9%,-83.6% (active),-80.5% (active),84.1%,-25.2% (active)
CC(C)NC(=O)N1C(=O)CCC1NNC(=O)c1ccc([N+](=O)[O-])cc1 (stereo not given),103%,98.6%,101%,108%,123%,100%,105%,97.7%,111%,100%
C=CCn1c(SCC(=O)Nc2ccc(C(=O)/C=C/c3cc(OC)c(OC)c(OC)c3)cc2)nnc1-c1cc(-c2ccc(S(C)(=O)=O)cc2)nc2ccccc12,94.5%,50.5%,89.3%,77.7%,60.9%,86.9%,97.4%,86%,102%,88.8%
COc1ccc(/C=N/C2=C(C#N)C(c3ccccc3[N+](=O)[O-])c3ccc4ccccc4c3O2)cc1 (stereo not given),100%,80.2%,89.8%,77.7%,109%,87.4%,94.9%,97.3%,102%,90.4%
CCCCCCNC(=O)Oc1ccc(/C(=C(/CC)Cc2ccccc2)c2ccc(OCCN(CC)CC)cc2)cc1,80.8%,-11.6% (active),17.4%,67.5%,60.2%,76.5%,102%,86.1%,86%,39.4%
C(=C\c1n(Cc2ccc3ccccc3c2)c(-c2ccccc2)c(-c2ccccc2)[n+]1Cc1ccc2ccccc2c1)/c1ccccc1,-97% (active),-22.3% (active),-86.9% (active),-95% (active),-93.5% (active),-68.5% (active),-95.9% (active),-91.9% (active),-69.2% (active),-72.2% (active)
NC(=S)N/N=C/c1ccc(OC(=O)COc2cc(Cl)c(Cl)cc2Cl)cn1,36.4%,48.6%,75.7%,82.6%,50.1%,41.2%,134%,29.5%,78.9%,41.2%
COc1ccc2c(/C=C3/C(=O)NC(=S)NC3C)cc(=O)oc2c1 (stereo not given),108%,98.1%,99.4%,103%,98.4%,89.4%,97.9%,101%,83.5%,109%
COc1ccc2c(Nc3ccc(NS(C)(=O)=O)cc3)c3ccccc3nc2c1,8.86% (active),6.83% (active),-50.7% (active),3.5% (active),-73.9% (active),-2.84% (active),-27.9% (active),-0.512% (active),-78% (active),-53.6% (active)
O=C1CCCN1c1cccc2cccnc12,111%,96.4%,109%,99%,102%,97.9%,102%,98.9%,102%,103%
Cc1ccc(-c2csc(/N=C3\C(=O)Nc4ccccc43)n2)cc1,42.2%,1.43% (active),-3.69% (active),11.2%,-4.86% (active),33%,13.9%,20.3%,11.9%,13.4%
O=c1[nH]c(=O)[nH]c(=S)[nH]1,105%,105%,98%,102%,107%,102%,102%,98.8%,101%,100%
COc1cccc(-c2nc3occn3c2-c2ccnc(NCCCNS(=O)(=O)c3cccc(F)c3)n2)c1,93.8%,69%,70.2%,104%,99.2%,87%,94.8%,106%,83.8%,60.9%
C=C(C)[C@@H]1CC[C@]2(C(=O)NCC(=O)OC)CC[C@]3(C)[C@H](CC[C@@H]4[C@@]5(C)Cc6c([nH]c7ccccc67)C(C)(C)[C@@H]5CC[C@]43C)[C@@H]12,83.8%,44.9%,93.9%,82.2%,76%,74.7%,76.7%,85.1%,75.7%,89.5%
CCCC1C(C(=O)OCC)=C(N)Oc2cc(O)ccc21 (stereo not given),103%,85.6%,98.8%,93.6%,131%,104%,102%,93.8%,104%,90.5%
COc1cc2nc(-c3ccc(C(F)(F)F)cc3)cc(OCCCN3CCCCC3)c2cc1OC,45.3%,12.8%,39.9%,27.7%,26.9%,50.6%,-46.8% (active),46.1%,10.1%,-19.2% (active)
BrC(Br)(Br)c1cnc2ccccc2n1,4.36% (active),1.19% (active),-10.4% (active),46%,-31.5% (active),54.5%,74.3%,27.2%,39.9%,42.9%
COc1ccc2nc(N=Nc3c(O)ccc4ccccc34)sc2c1,37.1%,19.1%,57.5%,45.2%,52.4%,33.4%,16.5%,22.9%,36.9%,1.92% (active)
O=C(c1ccccc1)N1N=C(c2ccc(-n3ccc(C(F)(F)F)n3)cc2)CC1c1ccc[nH]1 (stereo not given),104%,65.1%,93.6%,97.6%,97.1%,98.6%,97.1%,92.6%,90.1%,79%
COc1ccc2c(c1)OC13Oc4cc(OC)ccc4C=C1CCCC3=C2,33.9%,23.5%,70.3%,32%,16%,38.5%,78.6%,84.5%,52.5%,31.5%
O=C(CCN1CCCC1)Nc1ccc2c(Nc3ccccc3)c3ccccc3nc2c1,-28.5% (active),0.263% (active),-85.1% (active),3.81% (active),8.26% (active),26.1%,33.4%,-62.5% (active),-39.5% (active),-77.4% (active)
COc1cc(C(=O)/C=C/c2c(C)n([O-])c3ccc(Cl)cc3[n+]2=O)cc(OC)c1OC,36.3%,1.97% (active),95.4%,81%,43.2%,65.5%,95%,73.7%,81.2%,80.9%
CCNNC(=O)[C@@H]1[C@H](c2cc(OC)c(OC)c(OC)c2)c2cc3c(cc2[C@H](O)[C@H]1CO)OCO3,-24% (active),13.7%,56.3%,39.6%,15.3%,31.1%,9.93% (active),-10.9% (active),53%,-19.5% (active)
O=C1/C(=C\c2cn(Cc3ccccc3)c3ccc(Br)cc23)c2ccccc2N1c1c(Cl)cccc1Cl,127%,109%,109%,98%,101%,113%,98.5%,103%,102%,105%

# Source: PubChem BioAssay (NCI)
